# Source: PMC10726135, “HNF4α isoforms regulate the circadian balance between carbohydrate and lipid metabolism in the liver”
# The full ranking holds about 18,000 sequences; the median of “log2 normalized intensity” is about 0.39, and the highest 2% start at about 6.6. Only a selection was taken, and the highest values are over-represented in it overall.
# Target: T1, HNF4alpha2 (COS-7 nuclear extract) (Homo sapiens, UniProt P41235 1-474)
# T1 sequence: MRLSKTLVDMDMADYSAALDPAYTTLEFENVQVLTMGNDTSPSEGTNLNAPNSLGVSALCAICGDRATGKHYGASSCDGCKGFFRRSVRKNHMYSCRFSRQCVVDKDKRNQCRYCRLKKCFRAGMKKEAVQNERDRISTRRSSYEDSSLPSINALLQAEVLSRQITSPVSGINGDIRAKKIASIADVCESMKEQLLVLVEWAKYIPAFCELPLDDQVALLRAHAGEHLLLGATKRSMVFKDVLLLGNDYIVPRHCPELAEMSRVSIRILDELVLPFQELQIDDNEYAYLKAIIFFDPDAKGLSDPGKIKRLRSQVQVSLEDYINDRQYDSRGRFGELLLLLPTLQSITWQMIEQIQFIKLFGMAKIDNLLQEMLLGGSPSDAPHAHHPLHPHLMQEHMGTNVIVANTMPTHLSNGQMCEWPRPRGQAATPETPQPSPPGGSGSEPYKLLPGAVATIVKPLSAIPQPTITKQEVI
# Assay: protein-binding microarray; COS-7 nuclear extract on double-stranded Agilent 4x180k PBM; binding buffer, salt, pH and temperature not given in the material; high values mean tight binding
# Conditions: chain copies: 2; label: 3' end of strand 1 on the slide; dsDNA, one strand shown
# In short: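 Nuclear extracts from COS-7 cells expressing a transiently transfected human HNF4α isoform were put on a custom Agilent SurePrint G3 4x180k array carrying ~44,000 double-stranded ~60-nt test sequences in quadruplicate. Imaging used an Agilent G2565CA scanner at 2-µm resolution. Binding signal is the background-corrected, normalized gProcessedSignal from Agilent software.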
row,Sequence,binding signal [log2 normalized intensity]
1,CCCTAATTACATATTAACCTTTGCCCCAGCGCCTAGGGAGATTAGAGTATCGGTCGA,6.63
2,AAAGTCTTTCTCTTTCAAGATAACAAGGCAGCCTAGGGAGATTAGAGTATCGGTCGA,1.37
3,TATTCCCAGGTTCCAAAGGTCACCCGTATTGCCTAGGGAGATTAGAGTATCGGTCGA,6.51
4,GAGAGTTCCCTTGGAATGCCAGATGACCTTGCCTAGGGAGATTAGAGTATCGGTCGA,4.14
5,TTATATCAGAGGAATGTCTGACCAACCTGTGCCTAGGGAGATTAGAGTATCGGTCGA,0.0786
6,GTACTTTGTACATGGGAATAGACATTCCAGGCCTAGGGAGATTAGAGTATCGGTCGA,2.04
7,AACGGCCCAGGGTTAGAGGATGACCTTCCCGCCTAGGGAGATTAGAGTATCGGTCGA,2.99
8,CCTGTCCAAAGGTCATCTGTCACTCTAGATGCCTAGGGAGATTAGAGTATCGGTCGA,5.47
9,AATTCCCTGCAAGGACAAAGGTCATGTTTTGCCTAGGGAGATTAGAGTATCGGTCGA,6.26
10,TTCTGATCTTTGACCTCTCCAGGGTCCTTGGCCTAGGGAGATTAGAGTATCGGTCGA,4.73
11,CTTCTGTTCAGGAGTTGTCTGTCCAGTTCAGCCTAGGGAGATTAGAGTATCGGTCGA,1.56
12,TGGGAGACATTCCTTCAGCGTGAACTTTGAGCCTAGGGAGATTAGAGTATCGGTCGA,6.72
13,AAGTCCAGTCTTATCTGAGACTCAAGGCAAGCCTAGGGAGATTAGAGTATCGGTCGA,-0.968
14,TTTCAAGAATGGAGAAAACAACATTCCTTGGCCTAGGGAGATTAGAGTATCGGTCGA,-0.213
15,TGCTTCCAAGTTATGCAGACCTTTGCCCTTGCCTAGGGAGATTAGAGTATCGGTCGA,7.17
16,TGAGAGAGCATCCAGATAAAGCTGAAGAAAGCCTAGGGAGATTAGAGTATCGGTCGA,-0.814
17,CTATGGAACATGGACTTTGAACCTCTCTTCGCCTAGGGAGATTAGAGTATCGGTCGA,8.15
18,TCTTGGAATGTTGAACCTTTCTTTGTCTTTGCCTAGGGAGATTAGAGTATCGGTCGA,2.24
19,CGCATTTCTGCTTCTTCTCATTCTTGGAATGCCTAGGGAGATTAGAGTATCGGTCGA,1.39
20,CATTCTACCCCTGTGGTTGACCTTTAGTCTGCCTAGGGAGATTAGAGTATCGGTCGA,7.73
21,GCCTAAGCAGGGCTAGACTTTAACCCCCTTGCCTAGGGAGATTAGAGTATCGGTCGA,5.53
22,TGACTACCAGGTTCTGTACTTTGGAACCTGGCCTAGGGAGATTAGAGTATCGGTCGA,6.78

row,Sequence,binding signal [log2 normalized intensity]
1,GTCCCAGGGCAAAGGTCACCAGCTAAGCTGGCCTAGGGAGATTAGAGTATCGGTCGA,5.83
2,ATGGTCAGTGTTGATAAGAAAGCTGCAGTCGCCTAGGGAGATTAGAGTATCGGTCGA,0.747
3,CTTTGCCCTCCCTAAATCCAGAGGTATTTGGCCTAGGGAGATTAGAGTATCGGTCGA,1.88
4,CAGATCCAGTGGACTCTCTGTTTGATCAGCGCCTAGGGAGATTAGAGTATCGGTCGA,1.51
5,TCTGGTGCCAAGGAGCCTCTGCAACCTTTGGCCTAGGGAGATTAGAGTATCGGTCGA,2.46
6,AAAGGTCATATCCAAAATATTTGCAGTGAGGCCTAGGGAGATTAGAGTATCGGTCGA,1.79
7,CAGTCTAGAATCTGCAGCCCCTTTTGGAATGCCTAGGGAGATTAGAGTATCGGTCGA,2.02
8,TGTCATCTAGACCTGGACTTGAAGCCAGACGCCTAGGGAGATTAGAGTATCGGTCGA,-0.168
9,CTCTTTGGTGCAAAGGTCAGGACAAGGCTCGCCTAGGGAGATTAGAGTATCGGTCGA,4.3
10,GCCCCCGCAGACCCAGTCTTAGGGACTAAGGCCTAGGGAGATTAGAGTATCGGTCGA,3.86
11,ACATTTTTATCCTTTTTTGAAGGTTAAAGTGCCTAGGGAGATTAGAGTATCGGTCGA,2.66
12,GGAGTTGGAACGGGGGCAAGGGTCAGAGTAGCCTAGGGAGATTAGAGTATCGGTCGA,4.26
13,TATTTAGACTCAGCATGTCTTCTGACCTTTGCCTAGGGAGATTAGAGTATCGGTCGA,6.51
14,GTACCTTGACCTTCTCTGTTAACCCTTTGCGCCTAGGGAGATTAGAGTATCGGTCGA,3.76
15,CGGCTTGCGTCCCCAGGTGAACTCAGTCCTGCCTAGGGAGATTAGAGTATCGGTCGA,1.21
16,TTCCAGGGATGTTTGGCAGCTGAGGATTGTGCCTAGGGAGATTAGAGTATCGGTCGA,1.61
17,TATTTGGATAATGTGCCCTTTGTACCTGGGGCCTAGGGAGATTAGAGTATCGGTCGA,7.01
18,GCTAGTAAGGAGCTGAGTCATAGTGGACTTGCCTAGGGAGATTAGAGTATCGGTCGA,3.44
19,GATGTTGGGAGGAGTGGACTTTGATCTCAGGCCTAGGGAGATTAGAGTATCGGTCGA,8.9
20,CGGGTCAGCAGGGCACCGCCTCCACACCCCGCCTAGGGAGATTAGAGTATCGGTCGA,1.59
21,ATCCCCGCTCCCCTCCCCCACCCGCGGTCCGCCTAGGGAGATTAGAGTATCGGTCGA,6.38
22,AAGTTGGAATTTGGGTGATCCTGGTAGCAGGCCTAGGGAGATTAGAGTATCGGTCGA,0.0957
